Several values for one entry are separate records, joined by “and”; a condition that tells them apart may be missing. Equal entries are not always repeated. Results filed as inconclusive are left out. Where a call stands in place of a potency, no number is given. More than one record can exist for a structure, and the calls need not agree. Activity calls are given as the source filed them. Calls come from the whole dose curve; as a rule, active = well fitted inhibition curve with a large enough effect; inconclusive = small, poorly fitted or top-dose-only effect; inactive = flat fitted curve, though single readings scatter.
Note: nearly all actives have a fitted effect of over 65% in size.
Potency is the fitted concentration of half-maximal effect.

Phospholipid hydroperoxide glutathione peroxidase GPX4 (Homo sapiens), sequence (P36969 whole entry, looked up): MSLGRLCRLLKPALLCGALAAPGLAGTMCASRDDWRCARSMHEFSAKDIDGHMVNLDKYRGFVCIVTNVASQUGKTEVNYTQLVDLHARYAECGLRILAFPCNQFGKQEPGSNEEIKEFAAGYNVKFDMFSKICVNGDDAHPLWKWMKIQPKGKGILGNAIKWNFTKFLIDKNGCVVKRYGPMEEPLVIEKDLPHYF
Glutathione peroxidase 1 (Homo sapiens), sequence (P07203 whole entry, looked up): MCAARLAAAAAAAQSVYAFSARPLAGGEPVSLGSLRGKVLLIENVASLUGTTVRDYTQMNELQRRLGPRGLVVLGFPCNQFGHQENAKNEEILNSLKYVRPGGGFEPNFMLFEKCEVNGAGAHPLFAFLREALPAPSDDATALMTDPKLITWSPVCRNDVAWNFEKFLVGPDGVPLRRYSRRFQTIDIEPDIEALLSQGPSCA

One experiment addresses Glutathione peroxidase 1 (Homo sapiens) (UniProt P07203). The experiment in a line: Primary qHTS Assay for Inhibitors of Recombinant Selenoprotein Glutathione Peroxidase 1 (GPX1) (AID 1845191). The conditions noted are these: recombinant GPX1, GR-coupled NADPH fluorescence, 15 min; series mostly up to 48.8 µM; activity, negative = inhibition: at the top concentration. Summed up:
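GPX1 10 nM, GR 100 nM, GSH 1 mM, NADPH 0.5 mM, CHP 0.5 mM (final). 30-min cpd preincubation, RT. Ex340/Em450 read t=0, t=15 min.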
As for `OC[C@H]1O[C@H](O[C@]2(CCl)O[C@H](CCl)[C@@H](O)[C@@H]2O)[C@H](O)[C@@H](O)[C@H]1Cl`, the Potency result is “inactive”.

In the case of `CC(=O)OCC(=O)[C@@]1(O)CC[C@H]2[C@@H]3CCC4=CC(=O)C=C[C@]4(C)[C@H]3[C@@H](O)C[C@@]21C`, the Potency entry was “inactive”.

For `O=C1OCCN1/N=C/c1ccc([N+](=O)[O-])o1`, the “activity, negative = inhibition” value is -15.5% (inactive).

Regarding `COc1ccc(OC)c(C(O)CNC(=O)CN)c1` (configuration not stated), the “activity, negative = inhibition” value is -7.72% (inactive).

On to `CC(C)(C)NC(=O)[C@@H]1CN(Cc2cccnc2)CCN1C[C@@H](O)C[C@@H](Cc1ccccc1)C(=O)N[C@H]1c2ccccc2C[C@H]1O`, for which the Potency entry was “inactive”.

In the case of `Cc1c(C(C)C)c(=O)n(-c2ccccc2)n1C`, the “activity, negative = inhibition” value is -4.99% (inactive).

Take `Cc1cc2c(cc1CC(=O)c1sccc1S(=O)(=O)Nc1onc(C)c1Cl)OCO2`: the Potency was 18 µM (active) and inactive.

`COC(=O)C1=C(C)NC(C)=C(C(=O)O[C@@H]2CCCN(Cc3ccccc3)C2)[C@@H]1c1cccc([N+](=O)[O-])c1`: the “activity, negative = inhibition” value is -22.8% (inactive).

Consider `COC(=O)CCc1ccc(OCC(O)CNC(C)C)cc1` (configuration not stated), for which the Potency result is “inactive”.

Consider `C#C[C@]1(OC(C)=O)CC[C@H]2[C@@H]3CCC4=C[C@@H](OC(C)=O)CC[C@@H]4[C@H]3CC[C@@]21C`, for which the Potency result was “inactive”.

As to `O=C(OCCOCCO)c1ccccc1Nc1cccc(C(F)(F)F)c1`, the “activity, negative = inhibition” value was -14.7% (inactive).

As to `NC(=NCCCCCCN=C(N)/N=C(\N)Nc1ccc(Cl)cc1)/N=C(\N)Nc1ccc(Cl)cc1`, the Potency result was “inactive”.

Consider `COc1cc(NS(C)(=O)=O)ccc1Nc1c2ccccc2nc2ccccc12`, for which the Potency entry was “inactive and 25.5 µM (active)”.

For `Cc1onc(-c2c(Cl)cccc2Cl)c1C(=O)N[C@@H]1C(=O)N2[C@@H]1SC(C)(C)[C@@H]2C(=O)O`, the Potency entry was “inactive”.

In the case of `Cc1nc2n(c(=O)c1CCN1CCC(c3noc4cc(F)ccc34)CC1)CCC[C@H]2O`, the Potency entry was “inactive”.

With `O=c1[nH]c(=O)n([C@H]2CCCO2)cc1F`, the Potency entry is “inactive”.

Turning to `CCCCS(=O)(=O)N[C@@H](Cc1ccc(OCCCCC2CCNCC2)cc1)C(=O)O`, the Potency result is “inactive”.

For the molecule `CCCCCCCCCCCCCCCCCC(=O)OCC(O)CO` (configuration not stated), the outcome was inactive.

Consider `CNCC[C@@H](Oc1ccccc1C)c1ccccc1`, for which the “activity, negative = inhibition” value is -15.6% (inactive).

On to `COc1ccc(CN2CCN(C(c3ccc(F)cc3)c3ccc(F)cc3)CC2)c(OC)c1OC`, for which the Potency result is “inactive”.

`Oc1cc(O)c2c(c1)O[C@H](c1ccc(O)c(O)c1)[C@H](O)C2`: the outcome was inactive.

As for `CN(C)CCCOc1nn(Cc2ccccc2)c2ccccc12`, the Potency entry is “inactive”.

Turning to `Cc1ccccc1C(=O)Nc1ccc(C(=O)N2CCCC(N(C)C)c3ccccc32)cc1` (configuration not stated), the result was inactive.

For the molecule `CC(=O)O[C@]1(C(C)=O)CC[C@H]2[C@@H]3C[C@H](C)C4=CC(=O)CC[C@]4(C)[C@H]3CC[C@@]21C`, the Potency result was “inactive”.

With `CC(C)(C)CC(C)(C)c1ccc(OCCOCC[N+](C)(C)Cc2ccccc2)cc1`, the Potency entry was “inactive”.

Take `C#C[C@]1(O)CC[C@H]2[C@@H]3CCC4=CC(=O)CC[C@@H]4[C@H]3CC[C@@]21C`: the “activity, negative = inhibition” value is -0.0169% (inactive).

As for `COc1cccc(OC)c1C(=O)N[C@@H]1C(=O)N2[C@@H]1SC(C)(C)[C@@H]2C(=O)O`, the Potency entry was “inactive”.

Turning to `CC(=O)CC(c1ccc([N+](=O)[O-])cc1)c1c(O)c2ccccc2oc1=O` (configuration not stated), the “activity, negative = inhibition” value is -4.85% (inactive).

For `CN1C(CCl)Nc2cc(Cl)c(S(N)(=O)=O)cc2S1(=O)=O` (configuration not stated), the Potency result was “inactive”.

As for `CN1[C@@H]2CC[C@H]1CC(OC(=O)c1c[nH]c3ccccc13)C2` (some centres not stated), the Potency entry was “inactive”.

With `CN1CCN(C(c2ccccc2)c2ccccc2)CC1`, the Potency result is “inactive”.

Consider `Cc1ccc(C(=O)C(C)CN2CCCCC2)cc1` (configuration not stated), for which the Potency entry was “inactive”.

Regarding `CC(C)n1nc(-c2cc3cc(O)ccc3[nH]2)c2c(N)ncnc21`, the “activity, negative = inhibition” value is -14% (inactive).

Consider `CC(=O)OCC(=O)[C@@]1(O)[C@H](C)C[C@H]2[C@@H]3CCC4=CC(=O)C=C[C@]4(C)[C@@]3(F)[C@@H](O)C[C@@]21C`, for which the Potency entry is “inactive”.

Take `Cc1ccc(Nc2c(F)cccc2Cl)c(CC(=O)O)c1`: the Potency entry was “inactive”.

Turning to `CC/C(=C(/CC)c1ccc(O)cc1)c1ccc(O)cc1`, the Potency result is “inactive”.

Another experiment concerns the target Phospholipid hydroperoxide glutathione peroxidase GPX4 (Homo sapiens) (UniProt P36969). The experiment in a line: Primary qHTS Assay for Inhibitors of Recombinant Selenoprotein Glutathione Peroxidase 4 (GPX4) (AID 1845192). To be noted: recombinant GPX4, GR-coupled NADPH fluorescence, 15 min; series mostly up to 50 µM; activity change, negative = inhibition: at the top concentration. Summed up:
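qHTS, GR-coupled: GPX4 200 nM + cpd 30 min RT → GSH 1 mM, NADPH 0.5 mM, GR 100 nM → CHP 0.5 mM start; fluor 340/450 at t0 and t15 min; no-enzyme wells as control.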
For orientation: Quantitative high-throughput screening tests each substance at several concentrations.
For `CC(=O)OCC(=O)[C@@]1(O)CC[C@H]2[C@@H]3CCC4=CC(=O)C=C[C@]4(C)[C@H]3[C@@H](O)C[C@@]21C`, the Potency result was “inactive”.

On to `O=C1OCCN1/N=C/c1ccc([N+](=O)[O-])o1`, for which the “activity change, negative = inhibition” value is -9.67% (inactive).

Regarding `COc1ccc(OC)c(C(O)CNC(=O)CN)c1` (configuration not stated), the “activity change, negative = inhibition” value was -12.5% (inactive).

With `CC(C)(C)NC(=O)[C@@H]1CN(Cc2cccnc2)CCN1C[C@@H](O)C[C@@H](Cc1ccccc1)C(=O)N[C@H]1c2ccccc2C[C@H]1O`, the Potency result is “inactive”.

As for `Cc1c(C(C)C)c(=O)n(-c2ccccc2)n1C`, the “activity change, negative = inhibition” value was 1.19% (inactive).

For the molecule `Cc1cc2c(cc1CC(=O)c1sccc1S(=O)(=O)Nc1onc(C)c1Cl)OCO2`, the Potency result was “inactive”.

For the molecule `COC(=O)C1=C(C)NC(C)=C(C(=O)O[C@@H]2CCCN(Cc3ccccc3)C2)[C@@H]1c1cccc([N+](=O)[O-])c1`, the “activity change, negative = inhibition” value was 1.78% (inactive).

For `COC(=O)CCc1ccc(OCC(O)CNC(C)C)cc1` (configuration not stated), the Potency entry was “inactive”.

For `CCN1CCN(c2cc3c(cc2F)c(=O)c(C(=O)O)cn3C2CC2)CC1`, the “activity change, negative = inhibition” value is 1.52% (inactive).

As to `C#C[C@]1(OC(C)=O)CC[C@H]2[C@@H]3CCC4=C[C@@H](OC(C)=O)CC[C@@H]4[C@H]3CC[C@@]21C`, the Potency result is “inactive”.

`O=C(OCCOCCO)c1ccccc1Nc1cccc(C(F)(F)F)c1`: the “activity change, negative = inhibition” value was -10.6% (inactive).

Take `COc1cc(NS(C)(=O)=O)ccc1Nc1c2ccccc2nc2ccccc12`: the Potency entry is “inactive and 22.4 µM (active)”.

On to `O=c1[nH]c(=O)n([C@H]2CCCO2)cc1F`, for which the Potency result was “inactive”.

With `CCCCCCCCCCCCCCCCCC(=O)OCC(O)CO` (configuration not stated), the result was inactive.

For `CNCC[C@@H](Oc1ccccc1C)c1ccccc1`, the result was inactive.

On to `COc1ccc(CN2CCN(C(c3ccc(F)cc3)c3ccc(F)cc3)CC2)c(OC)c1OC`, for which the Potency entry was “inactive”.

Regarding `Oc1cc(O)c2c(c1)O[C@H](c1ccc(O)c(O)c1)[C@H](O)C2`, the result was inactive.

For the molecule `CC(=O)O[C@]1(C(C)=O)CC[C@H]2[C@@H]3C[C@H](C)C4=CC(=O)CC[C@]4(C)[C@H]3CC[C@@]21C`, the “activity change, negative = inhibition” value was -2.17% (inactive).

On to `CC(C)(C)CC(C)(C)c1ccc(OCCOCC[N+](C)(C)Cc2ccccc2)cc1`, for which the Potency entry was “inactive”.

For the molecule `C#C[C@]1(O)CC[C@H]2[C@@H]3CCC4=CC(=O)CC[C@@H]4[C@H]3CC[C@@]21C`, the result was inactive.

For the molecule `COc1cccc(OC)c1C(=O)N[C@@H]1C(=O)N2[C@@H]1SC(C)(C)[C@@H]2C(=O)O`, the Potency entry was “inactive”.

Regarding `CC(=O)CC(c1ccc([N+](=O)[O-])cc1)c1c(O)c2ccccc2oc1=O` (configuration not stated), the “activity change, negative = inhibition” value is -16.2% (inactive).

Regarding `CN1C(CCl)Nc2cc(Cl)c(S(N)(=O)=O)cc2S1(=O)=O` (configuration not stated), the Potency result is “inactive”.

On to `CN1[C@@H]2CC[C@H]1CC(OC(=O)c1c[nH]c3ccccc13)C2` (some centres not stated), for which the Potency entry is “inactive”.

As for `CN1CCN(C(c2ccccc2)c2ccccc2)CC1`, the Potency result is “inactive”.

For the molecule `Cc1ccc(C(=O)C(C)CN2CCCCC2)cc1` (configuration not stated), the Potency result is “inactive”.

Regarding `CC(C)n1nc(-c2cc3cc(O)ccc3[nH]2)c2c(N)ncnc21`, the “activity change, negative = inhibition” value is -3.43% (inactive).

In the case of `CN(C/C=C/c1ccccc1)Cc1cccc2ccccc12`, the “activity change, negative = inhibition” value is -39.7% (inactive).

In the case of `CC(=O)OCC(=O)[C@@]1(O)[C@H](C)C[C@H]2[C@@H]3CCC4=CC(=O)C=C[C@]4(C)[C@@]3(F)[C@@H](O)C[C@@]21C`, the Potency entry is “inactive”.

With `Nc1ccn([C@@H]2O[C@H](CO)[C@@H](O)C2(F)F)c(=O)n1`, the Potency entry was “inactive”.

Turning to `CC/C(=C(/CC)c1ccc(O)cc1)c1ccc(O)cc1`, the Potency entry was “inactive”.

Values taken from PubChem BioAssay (NCATS).
